Shown are actives, neighbours in structure and some others; about 5.7% of the full set was active somewhere.
JMJD2A Tudor inh: qHTS Assay for Inhibitors of JMJD2A-Tudor Domain. Lysine-specific demethylase 4A (Homo sapiens), O75164. AlphaScreen JMJD2A-Tudor / H3K4me3 peptide binding. Potency, µM (highest dose often 114 µM), without a hit: at the top dose activity change, negative = inhibition, usual class: inhibitors. 390,000 compounds, 4.4% hits. AID 504339, 2011; also: potency is read from the fitted curve at half-maximal effect; % is scaled to controls: 0 for no effect and ±100 for the full control effect; nearly all actives have a fitted effect of over 50% in size
HP1b chromo inh: HTS for Inhibitors of HP1-beta Chromodomain Interactions with Methylated Histone Tails. Chromobox protein homolog 1 (Homo sapiens), P83916. AlphaScreen HP1-beta / biotin-H3K9me3 peptide binding. Potency, µM (top dose mostly 114 µM), for inactives: top-dose activity change, negative = inhibition, actives largely listed as inhibitors. 390,000 compounds, 0.56% hits; also: potency is read from the fitted curve at half-maximal effect; nearly all actives have a fitted effect of over 70% in size
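Compound inhibition of the preformed complex between 50 nM HP1-beta and 50 nM biotinylated H3K9me3 peptide was read by AlphaScreen. Buffer was PBS pH 7.4 with 0.01% Tween-20. Incubations ran 30 min at room temperature, with 10 ug/mL donor/acceptor beads.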
BAZ2B block: qHTS Assay for Inhibitors of BAZ2B | Bromodomain adjacent to zinc finger domain protein 2B (Homo sapiens), Q9UIF8 | AlphaScreen BAZ2B-H3K14Ac peptide displacement | Potency, µM (doses to about 114 µM), for inactives: top-dose activity change, negative = inhibition, most hits filed as inhibitors | 360,000 compounds, 4.4% hits; also: potency is read from the fitted curve at half-maximal effect; % is scaled to controls: 0 for no effect and ±100 for the full control effect; nearly all actives have a fitted effect of over 60% in size
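AlphaScreen luminescence quantifies BAZ2B engagement of H3K14Ac peptide; the protein and biotinylated peptide are both at 50 nM final, buffer PBS pH 7.4 with 0.01% Tween-20, all steps at room temperature.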
PI5P4Ka inh: qHTS for Inhibitors of phosphatidylinositol 5-phosphate 4-kinase (PI5P4K). Phosphatidylinositol 5-phosphate 4-kinase type-2 alpha (Homo sapiens), P48426. PI5P4Kalpha enzyme, ADP-Glo luminescence, 60 min; stronger effect = lower value. max response, %. 330,000 compounds, 1.2% hits; active = max response of -50% or lower; inconclusive = between -30% and -50%; inactive = -30% or higher; also: value at the top dose of about 77 µM; % is scaled to controls: 0 for no effect and ±100 for the full control effect
Target sequence (P48426 whole entry, looked up): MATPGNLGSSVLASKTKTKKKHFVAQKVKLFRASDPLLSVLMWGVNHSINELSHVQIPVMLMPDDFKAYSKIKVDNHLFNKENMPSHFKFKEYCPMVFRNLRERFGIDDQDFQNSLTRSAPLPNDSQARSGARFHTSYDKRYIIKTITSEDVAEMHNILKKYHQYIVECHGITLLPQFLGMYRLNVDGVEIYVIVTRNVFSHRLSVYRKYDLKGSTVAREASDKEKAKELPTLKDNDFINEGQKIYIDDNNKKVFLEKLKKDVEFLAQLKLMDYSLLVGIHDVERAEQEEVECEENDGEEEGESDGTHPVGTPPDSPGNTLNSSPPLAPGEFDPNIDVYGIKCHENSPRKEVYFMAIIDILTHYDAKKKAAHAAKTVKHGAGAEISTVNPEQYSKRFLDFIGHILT
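Controls without substrate or without enzyme flank wells where PI5P4Kalpha converts substrate using 5 microM ATP (final). Incubation lasts 60 minutes at room temperature; ADP formed is read by ADP-Glo luminescence.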
L3MBTL1 block: qHTS Assay for the Inhibitors of L3MBTL1; Lethal(3)malignant brain tumor-like protein 1 (Homo sapiens), Q9Y468; AlphaScreen L3MBTL1–H3K9me1 peptide binding; Potency, µM (series often up to 57.1 µM), for inactives: top-dose activity, negative = inhibition, actives largely listed as inhibitors; 230,000 compounds, 0.66% hits; also: potency is read from the fitted curve at half-maximal effect; % is scaled to controls: 0 for no effect and ±100 for the full control effect; nearly all actives have a fitted effect of over 60% in size
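Read-out is AlphaScreen signal from streptavidin donor and nickel chelate acceptor beads (10 ug/mL final each) bridging L3MBTL1 (50 nM) and biotinylated K9-monomethylated H3(1-15) peptide (75 nM), after 30 min compound exposure at room temperature.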
JMJD2E inh: qHTS Assay for Inhibitors of Human Jumonji Domain Containing 2E (JMJD2E); JMJD2E catalytic domain, FDH-coupled NADH fluorescence (FDH is formaldehyde dehydrogenase); Potency, µM (titrated, usually from 57.1 µM), inactives show at the highest dose activity change, negative = inhibition, usual class: inhibitors; 230,000 compounds, 1.6% hits; active = well fitted inhibition curve with a large enough effect, not every such curve was filed as active; inconclusive = small, poorly fitted or top-dose-only effect, or another doubt; inactive = no such curve, though single readings can be large or run the other way;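 also: potency is read from the fitted curve at half-maximal effect; 0% = wells with enzyme and -100% = buffer wells without enzyme; nearly all actives have a fitted effect of over 50% in size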
Numbers without * were called inactive; ? = inconclusive; · = no result given; [ ] = dose if it differs, or a comment. Unless noted, calls follow the shape of the dose curve; as a rule, active = well fitted inhibition curve with a large enough effect; inconclusive = small, poorly fitted or top-dose-only effect; inactive = no such curve, though single readings can be large or run the other way.

SMILES	JMJD2A Tudor inh	HP1b chromo inh	BAZ2B block	PI5P4Ka inh	L3MBTL1 block	JMJD2E inh
[O-]/C(=C(\C(=S)Nc1cccc2ccccc12)[n+]1ccccc1)c1ccc2c(c1)OCCO2	?	-16%	56µM*	·	·	?
Nc1ccc(Oc2ccc3nc(-c4ccccc4)c(-c4ccccc4)nc3c2)cc1	?	-11%	?	69	-1%	12%
Cc1ccc(S(=O)(=O)N2CCN(C(=O)C3CC3C)CC2)c(C)c1 (centres undefined)	3%	32%	-8%	1	6%	·
COc1ccc(-c2ccc(OC)c(C3C4C=CCC(C)C4C(=O)N3Cc3ccccc3)c2)cc1 (centres undefined)	-28%	20%	·	·	·	·
CC1CCCC(N2CCN(S(=O)(=O)c3ccccc3)CC2)C1 (centres undefined)	4µM*	?	?	-5	·	·
COC(=O)C1=C(C)N(Cc2ccc(C)cc2)C(=O)/C1=C\c1cc(OC)c(OC)c(OC)c1	11µM*	-22%	40µM*	15	-3%	-8%
O=c1[nH]c(CN2CCN(CCO)CC2)nc2ccccc12	-8%	40%	-2%	6	19%	1%
O=C(NC(=S)NNC(=O)c1ccccc1O)c1cccs1	45µM*	-27%	?	-3	·	·
Cc1ccc(NS(=O)(=O)c2ccc3c(c2)CCN(C(=O)C(F)(F)F)C3)cc1C	-14%	·	·	·	·	·
COc1ccc(C(C)(O)c2nc(-c3ccc4c(c3)OCO4)cs2)cc1 (centres undefined)	·	·	·	-2	·	·
CC1=NN2C(=N)/C(=C\c3cc(C)n(-c4cccc(C)c4)c3C)C(=O)N=C2S1	-13%	27%	-2%	-16	3%	?
CCSc1ncnc2c1sc1nc(-c3ccco3)c3c(c12)CC(C)(C)OC3	·	·	-2%	·	-1%	-19%
CC1(c2ccccc2)CC(C)(C)N2C(=O)C(=O)c3cccc1c32 (centres undefined)	?	-33%	28µM*	5	-7%	-5%
O=C(c1cccs1)N1CCN(S(=O)(=O)c2cccs2)CC1	1%	15%	·	-4	0%	-2%
Cc1[nH][nH]c(=O)c1C(c1ccc(-c2ccc(F)cc2)o1)c1c(C)[nH][nH]c1=O	?	2%	?	4	?	31%
CN(C)c1nc(N/N=C/c2c[nH]c3ccccc23)nc(N2CCOCC2)n1	-20%	9%	-34%	-3	0%	0%
COc1ccc(NC(=O)N2c3ccc(OC)cc3C(C)=CC2(C)C)cc1	56µM*	-22%	45µM*	-1	-24%	?
COc1ccc(-c2cc(C(F)(F)F)n3nc(C)c(-c4ccccc4)c3n2)cc1OC	6%	36%	5%	·	·	·
COc1cc(OC)c2ccc(=O)oc2c1C(CC(=O)N1CCN(c2ccccc2)CC1)c1ccc2c(c1)OCO2 (centres undefined)	40µM*	-27%	40µM*	-14	·	?
O=C(Nc1nnc(C2=COCCO2)o1)c1ccc(S(=O)(=O)N2CCCCC2)cc1	79µM*	22%	·	3	·	?
CCOc1cc(/C=C2\SC(=O)N(CC(=O)Nc3ccccc3F)C2=O)cc([N+](=O)[O-])c1O	-20%[11.4 µM]	35µM*	40µM*	-55*	-16%	-17%
CC1(C)Cc2nc3oc4c(=S)nc[nH]c4c3cc2CO1	25µM*	25%	7%	·	-1%	?
Cc1cccc(N2CCN(Cc3nnc(-c4cccc(Br)c4)o3)CC2)c1C	0%	28%	11%	·	·	·
Cc1ccc(OCc2cn3cccnc3n2)cc1	-8%	35%	89µM*	-5	10%	4%
CC(C)(C)OC(=O)CNC(=O)c1nc[nH]c1C(=O)N1CCNCC1	?	35%	79µM*	-2	7%	·
CSC(=S)NN=C(C)c1cccc(C)n1	5µM*	-25%	·	0	·	·

Compound activity (PubChem)
